Experimental data taken from the supplement of paper PMC10681739.

What follows are sequences tested against T1, ETS1 (UniProt P14921) (assay: TF binding intensity (PBM fluorescence), negative control probe (arbitrary fluorescence units); higher = stronger binding).
T1 sequence: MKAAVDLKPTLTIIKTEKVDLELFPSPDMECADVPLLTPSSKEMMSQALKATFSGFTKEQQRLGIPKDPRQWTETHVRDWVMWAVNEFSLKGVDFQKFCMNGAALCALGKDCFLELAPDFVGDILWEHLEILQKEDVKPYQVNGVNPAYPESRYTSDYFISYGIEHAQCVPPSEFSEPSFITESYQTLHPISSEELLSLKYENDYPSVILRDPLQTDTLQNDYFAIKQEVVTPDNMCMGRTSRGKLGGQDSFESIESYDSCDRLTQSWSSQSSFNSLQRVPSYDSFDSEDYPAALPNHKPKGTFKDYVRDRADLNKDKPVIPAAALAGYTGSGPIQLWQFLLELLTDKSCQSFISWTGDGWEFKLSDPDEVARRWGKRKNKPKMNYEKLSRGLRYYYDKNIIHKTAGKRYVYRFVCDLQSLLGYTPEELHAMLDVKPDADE
Description: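 gcPBM negative-control 36-bp genomic probes lacking TF binding sites. Each was incubated with recombinant human ETS1 or RUNX1 alone and detected by antibody fluorescence. Values are medians over replicate spots (4 spots for the ETS1-RUNX1 arrays, 3 for the ETS1-ETS1 array). The probes sit in constant array flanks that are not printed.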
Work on “CCCCTCCAGACTCCCCTGACCCAGGGTGGAGGACAT (protein concentration 10 nM)” yielded a TF binding intensity of 161.
“GAAATCCAGGAGAAAAATGCAGGACAGTCAGAGTAA (protein concentration 10 nM)” showed a TF binding intensity of 106.
With “TTTTTAAATTCGGTTTTGTGTTTTATCTTCAATTTC (protein concentration 10 nM)” the TF binding intensity was 105.
“GGCCCTGGGCCTGACCCATGAAATCATTTTTCCCTT (protein concentration 10 nM)” was tested, and the TF binding intensity was 94.3.
“TCCTCACGAATCTCTCTACTTCTGTTCTTGCCCATC (protein concentration 10 nM)” was tested, and the TF binding intensity was 135.
Work on “ACATGTCAAAGAGCTTCTTTAAGCAGTAGGTGGTTT (protein concentration 10 nM)” yielded a TF binding intensity of 143.
Sequence “TCCTCAGGGACGTGTGAGAACCTGGCTAGGCAAGAG (protein concentration 10 nM)” has a TF binding intensity of 135.
For “GCAGCTCTAGTTTCTACCACACCAATGGGAGGGATC (protein concentration 1 nM)”, the TF binding intensity was 320.
“CCAGCAGCAGTTGTGAATTGGGTAATTTAATGAAAA (protein concentration 10 nM)” gave a TF binding intensity of 116.
Sequence “CCGGGCCGCTGCGGGCTCCCCAGCTCCCCACAGATC (protein concentration 10 nM)” has a TF binding intensity of 147.
Sequence “TGGAAAATAATATTTCAAGACCATAATATGGCTGCT (protein concentration 10 nM)” has a TF binding intensity of 100.
Sequence “CCTTGCCAATGTTTGTGTGGAGAGCACACGGGTGCT (protein concentration 10 nM)” has a TF binding intensity of 116.
Sequence “GATGCTTTTGTCCCACTAGGGCTCGTGCCTTAGTGA (protein concentration 10 nM)” has a TF binding intensity of 112.
With “ACGTGTGGGGACCCAAGCTATCCCTAAGAAAGCACT (protein concentration 10 nM)” the TF binding intensity was 115.
In the case of “CTCTACCTACAAAAAGACTGCAATTGTGTTACCTTT (protein concentration 10 nM)”, the TF binding intensity was 132.
In the case of “ACCTGTGAATAGACTGACCAAATGCAAGCTGGACCA (protein concentration 10 nM)”, the TF binding intensity was 111.
Work on “CTCCCTCTCTCCCTCCCTCCCTCCCTCCCTCCCTTC (protein concentration 10 nM)” yielded a TF binding intensity of 230.
In the case of “GAAGTTTCAAGATGTAGTAGTTAAAGTATTAACTTA (protein concentration 10 nM)”, the TF binding intensity was 113.
“AGAAGCTTGGCTTGGTCTGCGCCTCCTCCCGTGCCT (protein concentration 10 nM)” gave a TF binding intensity of 101.
“TTCAAAGCACATTCACCCACATGATCCTATTGATCT (protein concentration 1 nM)” was tested, and the TF binding intensity was 468.
“AAAAAAATAGCTTTAACCACAAAAACTCCTTGAAAA (protein concentration 1 nM)” gave a TF binding intensity of 514.
“CTTGGTGTGTCTGAAGAAAGATCAGAAGGCTGGCAT (protein concentration 10 nM)” was tested, and the TF binding intensity was 123.
“TAGTCCTGGAAAGGTCATGTCAACCCTCCTGCATAT (protein concentration 10 nM)” showed a TF binding intensity of 115.
With “CTCCACGACCCTGAAACTAGAACAAGACCTCTCCTC (protein concentration 10 nM)” the TF binding intensity was 165.
Sequence “TGCTCTAGAGATGTGATCGTCCTCATTTCATGAAGG (protein concentration 10 nM)” has a TF binding intensity of 121.
For “GAACTAACGAGGTCACTGAGAAATTACAAAGTGTGA (protein concentration 10 nM)”, the TF binding intensity was 107.
“CCGCACGCGGGCGCGGGCCAGCTGCAGATGGAGAAC (protein concentration 10 nM)” showed a TF binding intensity of 136.
“GATGCTCTGATACGCGCTGAAAAGAAGTCAGGCTTC (protein concentration 10 nM)” was tested, and the TF binding intensity was 134.
For “AAAACAAACAAACCAAACAACACAACAGAAGTTTTC (protein concentration 10 nM)”, the TF binding intensity was 150.
Work on “TGACCGGCGCCGACCCGGGGCGCCGAGAGGCCCACC (protein concentration 10 nM)” yielded a TF binding intensity of 115.
“ATGGATAAGAATGTCTGTGGGTAGCTGTCTCCTCTT (protein concentration 1 nM)” was tested, and the TF binding intensity was 444.
Work on “CTGGTGGCCACCCTTGTGGCGCTGAGGTGCTGAGGT (protein concentration 10 nM)” yielded a TF binding intensity of 127.
“AGAGAATCTGATTGGTTGTTGACCTTTGGGACAAGT (protein concentration 10 nM)” gave a TF binding intensity of 105.
Work on “AAAGGCAGATCTCCAAATCTCCAGGCCTGCTCGTTG (protein concentration 10 nM)” yielded a TF binding intensity of 96.1.
